The list is not random: actives were taken first. Their share in the collection is about 10%.
L3MBTL1 inh = L3MBTL1 (human) inhibition | Q9Y468 | 230,000 compounds, 0.66% hits | Potency, µM (highest dose often 57.1 µM), inactives show at the highest dose activity, negative = inhibition, actives largely listed as inhibitors | AID 485360 | AlphaScreen L3MBTL1–H3K9me1 peptide binding; further: on the % scale 0 is the no-effect control and ±100 the full control effect; nearly all actives have a fitted effect of over 60% in size
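L3MBTL1 (50 nM) pre-complexed 30 min with biotinylated H3(1-15)K9me1 peptide (75 nM), then compounds added for 30 min at room temperature; AlphaScreen streptavidin donor/nickel chelate acceptor beads (10 ug/mL final) read after 30 min dark incubation.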
GLS inhibitor = glutaminase GLS (human) inhibition; AID 624170; GLS enzymatic activity, qHTS titration; O94925; Potency, µM (series often up to 45.5 µM), for the others: at the highest dose activity change, negative = inhibition, usual class: inhibitors; 410,000 compounds, 0.21% hits; further: on the % scale 0 is the no-effect control and ±100 the full control effect
Target sequence (O94925 whole entry, looked up): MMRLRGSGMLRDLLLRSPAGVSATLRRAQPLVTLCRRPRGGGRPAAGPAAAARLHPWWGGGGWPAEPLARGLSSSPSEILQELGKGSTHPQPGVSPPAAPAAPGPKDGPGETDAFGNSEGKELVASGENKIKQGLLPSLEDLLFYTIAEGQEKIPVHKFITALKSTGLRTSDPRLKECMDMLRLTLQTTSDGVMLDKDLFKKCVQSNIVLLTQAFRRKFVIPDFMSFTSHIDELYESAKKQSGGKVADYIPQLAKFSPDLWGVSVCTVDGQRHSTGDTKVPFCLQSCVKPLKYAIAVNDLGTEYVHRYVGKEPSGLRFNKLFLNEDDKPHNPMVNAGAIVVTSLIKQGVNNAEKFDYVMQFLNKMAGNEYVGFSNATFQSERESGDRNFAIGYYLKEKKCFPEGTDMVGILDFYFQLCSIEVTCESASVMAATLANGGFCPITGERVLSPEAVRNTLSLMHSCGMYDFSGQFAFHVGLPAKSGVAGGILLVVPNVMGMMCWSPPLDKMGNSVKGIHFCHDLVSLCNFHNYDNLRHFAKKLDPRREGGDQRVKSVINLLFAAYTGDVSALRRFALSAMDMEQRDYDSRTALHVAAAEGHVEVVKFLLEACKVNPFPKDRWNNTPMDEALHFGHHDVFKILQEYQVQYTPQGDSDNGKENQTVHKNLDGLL
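Human kidney-isoform GLS in 45 mM KH2PO4 pH 8.2, 0.02% Tween-20, with compound, started with 1mM L-Glutamine (added stock). Glutamate oxidase/HRP/Amplex red coupled fluorescence read at start and after 30 min at RT.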
G9a inh = G9a (human) methyltransferase inhibition; Q96KQ7; G9a H3K9 monomethylation, AlphaScreen, 2 h; Potency, µM (series often up to 102 µM), inactives show at the top dose activity, negative = inhibition, usual class: inhibitors; 350,000 compounds, 8.8% hits; further: on the % scale 0 is the no-effect control and ±100 the full control effect; nearly all actives have a fitted effect of over 75% in size
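Methyltransferase reactions run at room temperature for 2 h (20 nM enzyme, 500 nM biotin-H3K9 peptide, 20 uM SAM) after a 15 min compound preincubation; product detected by AlphaScreen beads and anti-H3K9me1 antibody.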
HP1b binding inh = HP1-beta chromodomain-methylated histone interaction inhibition; Potency, µM (top dose mostly 114 µM), for the others: at the highest dose activity change, negative = inhibition, actives largely listed as inhibitors; AlphaScreen HP1-beta / biotin-H3K9me3 peptide binding; P83916; 390,000 compounds, 0.56% hits; further: nearly all actives have a fitted effect of over 70% in size
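AlphaScreen: HP1-beta (50 nM) preformed 30 min with biotin-H3(1-18)K9me3 peptide (50 nM) in PBS pH 7.4, 0.01% Tween-20. Compound added for 30 min at RT, then streptavidin donor/nickel chelate acceptor beads (10 ug/mL) for 30 min.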
JMJD2A Tudor = inhibitors of human JMJD2A Tudor domain; AlphaScreen JMJD2A-Tudor / H3K4me3 peptide binding; Potency, µM (series often up to 114 µM), for inactives: at the top dose activity change, negative = inhibition, actives largely listed as inhibitors; 390,000 compounds, 4.4% hits; AID 504339; further: on the % scale 0 is the no-effect control and ±100 the full control effect; nearly all actives have a fitted effect of over 50% in size
BAZ2B block = BAZ2B (human) inhibition; Q9UIF8; AlphaScreen BAZ2B-H3K14Ac peptide displacement; Potency, µM (highest dose often 114 µM), without a hit: at the top dose activity change, negative = inhibition, hits mostly inhibitors; 360,000 compounds, 4.4% hits; AID 504333; further: on the % scale 0 is the no-effect control and ±100 the full control effect; nearly all actives have a fitted effect of over 60% in size
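AlphaScreen displacement of biotin-H3(5-23)K14Ac peptide (50 nM final) from BAZ2B (50 nM final) in PBS pH 7.4, 0.01% Tween-20; complex preformed 30 min RT, then compounds (top 110 uM) 30 min RT, beads 20 min dark.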
* hit, by the source's call; u = inconclusive; x = no result shown; [ ] = remark or other dose. The call rests on the fitted dose curve; in most records, active means well fitted curve in the direction sought with a large enough effect; inconclusive means small, poorly fitted or top-dose-only effect, or another doubt; inactive means no such curve, though single readings can be large; an effect the other way counts as inactive or inconclusive. Potency means the concentration at half of the fitted maximal effect.

SMILES	L3MBTL1 inh	GLS inhibitor	G9a inh	HP1b binding inh	JMJD2A Tudor	BAZ2B block
COc1ccc(C(=O)N(Cc2ccc(C(C)C)cc2)C2CCS(=O)(=O)C2)cc1 (stereo unspecified)	x	3%	1%[59 µM]	46%	-18%	-16%
O=[N+]([O-])c1ccc(O)c(/C=N/NC(=S)Nc2ccc(Cl)cc2Cl)c1	x	-7%	x	-13%	79µM*	32µM*
CCOC(=O)c1cc(S(=O)(=O)NCc2cccc(Cl)c2)[nH]n1	x	-5%	3.5µM*	12%[57 µM]	-30%	50µM*
CCCC[C@]12Cc3cc(OC)c(OC)cc3C(O1)C1=C(O2)C(=O)c2ccccc2C1=O	x	x	x	x	x	7.1µM*
N#Cc1c(N(CCO)CCO)nc(N)c2c(N)nc3c(c12)CC(=O)N3Cc1cccs1	-24%	u	45µM*	-15%	u	u
CC1CCC(=O)N(CCC#N)CC1 (stereo unspecified)	2%	0%	50µM*	23%	-8%	-30%
COc1cc(-c2nnc3n(CCc4ccccc4)c(=O)c4ccccc4n23)cc(OC)c1OC	-2%	-9%	18µM*	16%	0%	7%
COc1ccc(C(=O)N/N=C(\C)c2ccccn2)cc1OC	x	-15%	x	41%	22µM*	7.9µM*
CN(O)/C=N/C(=S)Nc1ccc(Cl)cc1Cl	0%	7%	3.5µM*	9%	-22%	u
COC1=CC(=O)C(C2CC(=O)c3c(O)cc(O)cc3O2)=CC1=O (stereo unspecified)	x	30%	x	u	79µM*	x
CCOc1ccc(-n2nc3ccc(NC(=O)c4ccc(C)cc4C)cc3n2)cc1	x	5%	-6%[59 µM]	27%	-18%	1%
Cc1cc(C)c(S(=O)(=O)NCCc2cc3ccc(C)cc3[nH]c2=O)c(C)c1	x	-7%	-2%[59 µM]	20%	-13%	-2%
CN(C)c1ncc2nc(CCc3ccccc3)c(=O)n(CCc3ccccc3)c2n1	x	x	10%[0.501 µM]	x	x	x
Cc1ccc(S(=O)(=O)c2c(C)nn(-c3ccccc3)c2OC(=O)c2ccco2)cc1	-1%	27%	u	9%	79µM*	-37%
COc1cc(/C=C2\SC(=S)N(Nc3ccccc3)C2=O)cc(OC)c1OC	u	9%	u	u	u	22µM*
O=S(=O)([O-])CCC[n+]1ccc(Oc2ccccc2)cc1	0%	-7%	28µM*	35%	11%	-38%
COc1ccc(-c2nnc3sc(-c4ccccn4)nn23)cc1	4%	x	-4%[59 µM]	x	x	x
COc1cc(/C=N/NC(=Nc2ccc(C)cc2)c2nc3ccccc3s2)ccc1O	x	-26%	14µM*	0%	u	45µM*
CN(C)c1ccc(C(CNC(=O)c2ccc(-c3ccccc3)cc2)N2CCOCC2)cc1 (stereo unspecified)	-9%	x	14µM*	x	x	35µM*
CCOc1ccc(C(=O)OCc2cc(=O)n3cc(C)sc3n2)cc1	x	3%	10%[59 µM]	12%	-10%	-1%
N#CCCn1cc(C(=O)CN2C(=O)C(=O)N(C3CCCC3)C2=O)c2ccccc21	-12%	-2%	50µM*	-2%	-15%	-5%
COc1ccc(NC(=O)c2ccco2)cc1NC(=O)c1ccco1	1%	2%	9%	45%	-14%	2%
COC(=O)c1ccc(C(=O)O)nc1	u	4%	x	u	13µM*	18µM*
CC(C)C[C@H](NC(=O)[C@@H]1Cc2ccccc2CN1)C(=O)Nc1ccc(C(C)C)cc1	x	-3%	28µM*	10%	-30%	u
O=C(c1cccs1)N1CCN(C2CCN(Cc3ccccc3)CC2)CC1	16%[11.4 µM]	-13%	11%[12.7 µM]	22%	6%	-2%
SMILES	L3MBTL1 inh	GLS inhibitor	G9a inh	HP1b binding inh	JMJD2A Tudor	BAZ2B block
CCCOP(=O)(c1ccc(N(C)C)cc1)C(O)c1ccc(N(C)C)cc1 (stereo unspecified)	x	10%	0.71µM*	24%	8.9µM*	-23%
CCOc1ccc(CCNC(=O)Cn2nc(CC)n3c(cc4sccc43)c2=O)cc1	x	-14%	10%[59 µM]	24%	-17%	-4%
Cc1ccc(S(=O)(=O)c2[nH]c(-c3ccccc3)nc2SC(C)C(=O)O)cc1 (stereo unspecified)	x	11%	-11%[59 µM]	22%	-16%	-20%
O=C(c1cc2n(n1)C(C(F)(F)F)CC(c1ccco1)N2)N1CCc2ccccc2C1 (stereo unspecified)	23%[11.4 µM]	21%	u	2%	-33%	u
COc1cc(C(=S)N2CCOCC2)cc(OC)c1OC(=O)c1ccccc1[N+](=O)[O-]	-3%	9%	u	5%	-32%	-28%
O=[N+]([O-])c1ccc(C(=Nc2cccc3ccccc23)N2CCOCC2)cc1	-16%	-7%	45µM*	u	u	50µM*
N[C@@H](Cc1ccccc1)c1nnc2sc(SCc3ccccc3)nn12	7%[11.4 µM]	-5%	7.1µM*	71%	u	u
O=C(CSc1ccc([N+](=O)[O-])cc1)NNC(=O)c1ccccc1F	x	-6%	50µM*	5%	-23%	-17%
C/C(=N\Nc1ccc(Cl)c(C(=O)O)c1)c1ccc(Br)s1	x	39%	35µM*	u	28µM*	u
COc1ccc(CC(=O)NCc2n[nH]c(=S)n2-c2ccc(Br)cc2)cc1	x	u	u	-6%	-18%[11.4 µM]	-22%
CCCCCOC(=O)c1ccc(OC(=O)c2sc3ncn(Cc4cccc(F)c4)c(=O)c3c2C)cc1	x	-3%	-5%[59 µM]	44%	6%	12%
COc1ccc(O[C@H]2C=C[C@@H](c3ccccc3)O[C@@H]2CO/N=C(\C)CCC(=O)OC[C@H]2O[C@H](c3ccccc3)C=C[C@@H]2Oc2ccc(OC)cc2)cc1	-11%	x	45µM*	x	x	u
Cc1ccc2c(c1)C1C=CCC1C(C(=O)NCCCN1CCOCC1)N2 (stereo unspecified)	x	9%	x	8%	u	x
Cc1c(C(=O)O)cccc1-c1ccc(C=O)o1	u	-17%	u	5%	-31%	-10%
Cc1ccc2c(CNCc3ccc(C)o3)c(C(=O)O)n(Cc3ccccc3C)c2c1	x	14%	u	u	u	u
Cc1ccc2c(=O)cc(C(=O)Nc3nc4ccc(Cl)cc4s3)oc2c1C	x	-4%	-29%[59 µM]	-11%	u	u
CN(C)c1ccc(CNn2cnnc2SCc2ccc(F)cc2)cc1	x	39%	u	-6%	u	45µM*
CCN(CC)S(=O)(=O)c1cc(NC(=O)CN2C(=O)NC3(CCCc4ccccc43)C2=O)ccc1C (stereo unspecified)	-2%	-3%	50µM*	4%	-22%	-6%
